PubChem BioAssay AID623959 (National Center for Advancing Translational Sciences (NCATS), 2012)
In all, about 1,400 compounds went through this assay and fewer than 10 were called active. Roughly 8% stayed inconclusive and do not appear here. Not all results are given here. Values without a mark were called inactive. Calls come from the whole dose curve; as a rule, active = well fitted curve in the direction sought with a large enough effect; inconclusive = small, poorly fitted or top-dose-only effect, or another doubt; inactive = no such curve, though single readings can be large or run the other way.

Molecular target: Transient receptor potential cation channel subfamily V member 1 (Homo sapiens) (UniProt Q8NER1)
Experiment: qHTS Assay for Compounds that Act as Potentiators of the Vanilloid Receptor 1: Hit Validation; for activity change, positive = potentiation: % of control where 0% means no effect
Conditions: TRPV1-expressing cells, Fluo-8 calcium influx, capsaicin EC20; series mostly up to 42.1 µM; activity change, positive = potentiation: at the top concentration
Description: The transient receptor potential ion channel, family V, number 1, (TRPV1) is one of the most important molecular transducers of painful stimuli and a potential target for analgesic drug development. Although recent clinical trials with orthosteric antagonists have not produced a successful drug because of a hyperthermia side effect and their tendency to block thermal noxious pain, this ion channel is undeniably well placed in the pain pathway, and the idea of blocking pain signals before they enter the CNS is an excellent concept and of proven efficacy when TRPV1 agonists are used. We propose a new approach involving allosteric modulation to impose an activity-dependent constraint within the context of inflammation and tissue damage that would alter the responsiveness of the channel in a way that an orthosteric vanilloid antagonist cannot achieve. We believe that the allosteric modulator approach has not been explored for this target. The main goal of this proposal is to identify additional, new, potent allosteric modulators of TRPV1 that can be used to investigate TRPV1 function. Our recent report provides evidence of proof of concept, but the compounds are just at the edge of utility in terms of potency. […] The question of whether they can be used as analgesic agents is complex, but if suitable compounds are identified then testing for analgesic properties will be conducted. Compounds identified as agonists were re-tested in the primary screen for hit validation. NIH Chemical Genomics Center [NCGC] NIH Molecular Libraries Probe Centers Network [MLPCN] MLPCN Grant: MH089480 Assay Submitter (PI): Michael Iadarola, National Institute of Dental and Cranofacial Research
Upon TRPV1 activation in TRPV1 cells, the channel opens and extracellular cations flow through the channel into the cytosol. A calcium binding dye (Fluo-8) becomes fluorescent when bound to calcium. This dye is pre-loaded into cells and is used as a marker for calcium influx. The amount of accumulated calcium is precisely quantified using the FDSS kinetic reader and the calcium dye. For the HTS assay, freshly prepared cells are plated at a density of 2000/well in 3 ul medium in 1536-well plates and cultured overnight at 35.5C. Cells will be loaded with 1 ul of the homogeneous calcium dye (ABD Bioquest) at room temperature for 40 to 90 minutes. Plates will be loaded into the FDSS kinetic reader and a 1 sec / cycle for 10 second baseline signal will be measured. Compound library will then be added with a pintool at 23 nl and measured kinetically for 3 minutes. This portion of the read is considered the agonist portion of the screen. Following the 3 minutes of incubation, an on board pipettor will deliver 1 ul of capsaicin for a final concentration equal to the EC20. Signal will be measured kinetically for an additional 2 minutes. This portion of the read is considered the allosteric enhancer portion of the screen. The FDSS reader has a standard filter set capable of measuring calcium bound Fluo-8 (ex=480 and em=520 nm).
Potency is the fitted concentration of half-maximal effect.

Transient receptor potential cation channel subfamily V member 1 (Homo sapiens), sequence (Q8NER1 whole entry, looked up): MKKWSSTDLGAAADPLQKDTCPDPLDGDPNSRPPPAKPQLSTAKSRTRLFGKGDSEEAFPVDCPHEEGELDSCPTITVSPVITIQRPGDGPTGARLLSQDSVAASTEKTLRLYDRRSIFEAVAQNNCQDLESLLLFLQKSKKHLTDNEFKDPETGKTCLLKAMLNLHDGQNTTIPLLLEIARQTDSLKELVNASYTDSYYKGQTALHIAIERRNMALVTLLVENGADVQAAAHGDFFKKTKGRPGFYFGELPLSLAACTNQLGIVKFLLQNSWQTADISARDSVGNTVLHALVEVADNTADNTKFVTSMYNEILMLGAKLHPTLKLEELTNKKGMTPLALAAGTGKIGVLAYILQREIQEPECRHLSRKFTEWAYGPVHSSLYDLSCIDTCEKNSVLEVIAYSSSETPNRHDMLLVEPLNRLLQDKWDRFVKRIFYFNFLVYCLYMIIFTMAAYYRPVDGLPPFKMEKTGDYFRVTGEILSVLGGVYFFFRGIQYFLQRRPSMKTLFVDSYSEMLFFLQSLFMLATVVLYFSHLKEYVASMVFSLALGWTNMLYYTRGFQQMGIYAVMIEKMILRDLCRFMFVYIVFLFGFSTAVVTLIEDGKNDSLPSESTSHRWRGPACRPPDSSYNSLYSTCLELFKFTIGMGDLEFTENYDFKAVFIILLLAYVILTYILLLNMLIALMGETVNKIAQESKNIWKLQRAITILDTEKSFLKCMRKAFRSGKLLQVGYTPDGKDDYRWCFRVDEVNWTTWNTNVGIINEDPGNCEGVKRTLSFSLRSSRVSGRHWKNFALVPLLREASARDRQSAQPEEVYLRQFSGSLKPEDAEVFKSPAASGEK

SMILES	activity change, positive = potentiation [%]	Potency
O=C(O)c1coc2ccccc12	-8.38	–
Cc1oc(C(C)(C)C)cc1C(=O)N1CCCC1C(=O)O (stereo not given)	-8.94	–
COc1ccc(C(=O)Nc2ccc3ccccc3c2)cc1	-32.9	–
Cn1nc(CC(=O)Nc2ccc3c(c2)OCCO3)c2ccccc2c1=O	4.52	–
CCOC(=O)/C=C1\CN(CCC(C)C)S(=O)(=O)c2ccccc21	-8.51	–
CC(C)NC(=O)COC(=O)c1ccc(O)cc1	-9.92	–
COc1ccc(-[n+]2c(C)cc(/C=C3\Sc4ccccc4N3C)cc2C)cc1	–	5.7 µM (active)
O=C(N/N=C/c1cccnc1)c1ccc2c(c1)OCO2	-7.94	–
COc1cc(/C=N/NC(=S)Nc2cccnc2)cc(OC)c1OC	-9.74	–
COC(=O)C(C(=O)Nc1nc2ccccc2s1)C1CCCC1 (stereo not given)	-7.89	–
COc1ccc([C@@H]2CC=C(C(=O)O)[C@H](c3cccc(Cl)c3)N2S(=O)(=O)c2ccc(Cl)cc2)cc1	-6.72	–
O=C(Cn1c(NCCCO)nc2ccccc21)c1ccc(Cl)cc1	-7.03	–
CC(=O)c1cccc(NC(=O)N2C3CCC2CC(NC(=O)Nc2ccccc2)C3)c1 (stereo not given)	4.86	–
Cc1ccc(/C=C2\CCC3=C2OC(N)=C(C#N)C3c2ccc(C)cc2)cc1 (stereo not given)	–	8.05 µM (active)
COc1ccc(-n2c(SCC(N)=O)nc3nc4c(cc3c2=O)COC(C)(C)C4)cc1	13.3	–
CCOC(=O)c1c(C)[nH]c(C)c1C(=O)CN1C(=O)NC(CC(C)C)C1=O (stereo not given)	0.659	–
CC(C)(C)c1ccc(/C=C/C(=O)Nc2ccncc2)cc1	-38.6	–
CCN(CC)S(=O)(=O)c1ccc(/C=C/C(=O)Nc2cccc(F)c2)cc1	-36.7	–
O=C(CSc1nc2ccccc2[nH]1)c1ccccc1F	3.85	–
Cc1cccc(NC(=S)NCC(c2cccnc2)N(C)C)c1C (stereo not given)	5.7	–
CCS(=O)(=O)C1=NN2C(=N)/C(=C\c3ccc(OCCOc4cccc(OC)c4)c(OC)c3)C(=O)N=C2S1	-8.22	–
CCOc1ccc(NS(=O)(=O)c2ccc(OCC(=O)NCCCOC)cc2)cc1	2.17	–
Cc1cc(NS(=O)(=O)c2ccc(NC(=O)COc3ccc(Cl)cc3)cc2)no1	-10.6	–
O=C(/C=C/c1cccc2ccccc12)N1CCOCC1	-31.4	–
Cc1c(=O)n(OCc2ccccc2F)c2ccccc2[n+]1[O-]	0.445	–
CCC(=O)Nc1cccc(NC(=O)c2ccc3c(c2)OCCO3)c1	-9.67	–
CCO[C@H]1OC(C(=O)NC2CC2)=C[C@@H](c2c[nH]c3ccccc23)[C@@H]1CCCO	-2.5	–
C=C(C(=O)Nc1ccccc1)c1ccc(C)cc1	-6.44	–
COc1ccccc1-c1cc2ccccc2[nH]1	-5.83	–
COCCNC(=O)CCc1c(C)nc2c(c(C)nn2-c2ccc(C)cc2)c1C	-38.5	–
